Data on 40 compounds can be found in PubChem BioAssay.

Values without a mark were called inactive. Calls of active or inactive are those of the source.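 The calls were made as follows, unless noted: active = GFP response above 150% of the DMSO control; inconclusive = Fewer than 70 cells counted for a yeast strain; inactive = the rest.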

One test is described as follows: TOR pathway reporter MEP2-GFP, retest of hits – S. cerevisiae, flow cytometry GFP, cherry picks, confirmation (AID 2272).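 Also: ratio of well signal to plate DMSO mean so 100% equals DMSO level.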 The note with it: S. cerevisiae MEP2-GFP strain, 3 h, at 10 µM, hits give high values. Background: A flow cytometer gives signals particle by particle.
For `COC(=O)Cn1cc(/C=C/c2cc[n+](C)cc2)c2ccccc21`, the GFP response vs DMSO is 112%.
Same read-out and setting: next, `C=CCNC(=S)N/N=C(\C)c1cccc(OC)c1`: 99.5%.
The same measure, in the same setting: next, `COc1cccc(-c2nnc(NC(=O)c3ccc(S(=O)(=O)N4CCOCC4)cc3)o2)c1`: 101%; `CCc1ccc(CNC(=O)CCC(=O)N2Cc3cccc(OC)c3Oc3ncccc32)cc1`: 101%.
Same read-out and setting: the same measure for `N#C/C(=C\c1c(N2CCCCCC2)nc2ccccn2c1=O)C(=O)NCc1ccco1`: 98.3%.
With `C=CCn1c(=O)c(C(=O)NCCc2ccccc2)c(O)c2ccccc21`, the GFP response vs DMSO is 96.2%.
Consider `CCOC(=O)COc1c(Cl)cc(/C=C2\N=C(C)OC2=O)cc1OC`, for which the GFP response vs DMSO was 104%.
The same measure, in the same setting: the same measure for `CCOc1ccccc1/C=C/C(=O)c1ccc(Cl)cc1`: 98.3%.
On the same count and under the same terms, the same measure for `Cc1c([N+](=O)[O-])cnc(Sc2ccccc2)c1[N+](=O)[O-]`: 102%.
Same read-out and setting: the same measure for `O=C(COC(=O)c1ccc(NS(=O)(=O)c2cccs2)cc1O)Nc1nc2ccccc2s1`: 102%; for `COc1ccc(Sc2ncnc3onc(C)c23)cc1`: 103%.
As to `Cc1ccc(S(=O)(=O)N2C3C=CC(C3)C2C(=O)O)cc1` (stereo not given), the GFP response vs DMSO is 106%.
With `Cc1ccc(C(C[N+](=O)[O-])Sc2ccc(N)cc2)cc1` (stereo not given), the GFP response vs DMSO was 109%.
The same measure, in the same setting: the same measure for `CCOc1ccc(N2C(=O)CC(SCCN)C2=O)cc1` (stereo not given): 105%; for `O=C(O)Cc1sc(Nc2ccccc2)nc1-c1cccs1`: 110%.
Consider `COc1ccccc1-c1noc(CCC(=O)Nc2cccc(C(F)(F)F)c2)n1`, for which the GFP response vs DMSO is 107%.
On to `Cn1cc(/C=C/c2cc[n+](C)cc2)c2cc(Cl)ccc21`, for which the GFP response vs DMSO was 122%.
As to `COc1cccc(-c2noc(-c3cccnc3)n2)c1`, the GFP response vs DMSO was 101%.
Same read-out and setting: next, `COc1ccc(-c2ccc(SCC(=O)N3c4ccccc4CC3C)nn2)cc1OC` (stereo not given): 102%.
In the case of `Cc1ccc2c(nc3s/c(=C\c4ccc(-c5ccccc5C(=O)O)o4)c(=O)n32)c1C`, the GFP response vs DMSO was 346% (active).
On the same count and under the same terms, next, `COC(=O)C1=C(C)NC(C)=C(C(=O)OC)C1c1ccc(OC(=O)c2oc3ccccc3c2C)c(OC)c1`: 98.8%; `COc1ccc(N2CCN(C(=O)C3CCCN(S(=O)(=O)c4ccc(C)cc4)C3)CC2)cc1` (stereo not given): 105%.
Take `O=C(Nc1nccs1)C(c1ccccc1)N1CCCCC1` (stereo not given): the GFP response vs DMSO was 103%.
Still for that read-out and setting: next, `C/C(=N\NC(=O)c1cccc(Br)c1)c1ccc(Br)cc1`: 103%; `O=C(OCCCOC(=O)c1ccc(Br)o1)c1ccc(Br)o1`: 103%; `CCOC(=O)Cc1csc(NC(=O)c2sc3nc4c(C)cc(C)cc4cc3c2N)n1`: 109%.
Regarding `Cc1nn2c(N3CCOCC3)c3c(nc2c1-c1ccccc1)CCCC3`, the GFP response vs DMSO is 103%.
The same measure, in the same setting: the same measure for `O=C(Nc1cc(Sc2ccccn2)cc([N+](=O)[O-])c1)c1ccc(Cl)cc1`: 100%.
The same measure, in the same setting: the same measure for `O=S(=O)(c1cccc(C(F)(F)F)c1)c1ccc(O)cn1`: 100%.
The same measure, in the same setting: the same measure for `COc1cc(/C=N/Nc2nc(C)cc(=O)[nH]2)ccc1O`: 106%.
Regarding `O=C(N/N=C/c1ccccc1Cl)c1ccc(F)cc1`, the GFP response vs DMSO is 96.8%.
Consider `Cc1cccc(C(=O)Nc2ccc(O)cc2)c1`, for which the GFP response vs DMSO is 108%.
As for `COc1ccc(NC2=C(Cl)C(=O)N(CCc3ccccc3)C2=O)cc1`, the GFP response vs DMSO is 104%.
For the compound `CN(C(=O)c1cccnc1)c1nc(-c2ccccc2)cs1`, the GFP response vs DMSO is 106%.
With `Cc1ccc(NC(=O)c2nc(S(=O)(=O)Cc3ccccc3C)ncc2Cl)cc1C`, the GFP response vs DMSO was 103%.
Same read-out and setting: next, `Cc1cccn2c(=O)c(/C=C(\C#N)C(=O)NCc3ccco3)c(N3CCC(C(N)=O)CC3)nc12`: 103%.
On the same count and under the same terms, the same measure for `Cc1cc(C)c(C)c(S(=O)(=O)ON2C(=O)c3ccccc3C2=O)c1C`: 114%; for `CS(=O)(=O)c1nc(-c2cccs2)cc(C(F)(F)F)n1`: 143%; for `COc1cc(NC(=O)c2cccs2)ccc1NC(=O)c1cc2ccccc2o1`: 100%.
In the case of `Cc1cc(NCCN2CCOCC2)n2ncc(-c3ccccc3)c2n1`, the GFP response vs DMSO is 103%.

A further test is described as follows: yeast AGP1-GFP fluorescence change, single-dose – cell-based, flow cytometry, S. cerevisiae, cherry picks, confirmation (AID 2273;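 active = GFP response above 150% of the DMSO level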;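 also: median GFP channel fluorescence over the whole cell population gate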). The note with it: S. cerevisiae AGP1-GFP strain, 3 h, at 10 µM.
As to `COC(=O)Cn1cc(/C=C/c2cc[n+](C)cc2)c2ccccc21`, the GFP response, % of DMSO was 104%.
The same measure, in the same setting: the same measure for `C=CCNC(=S)N/N=C(\C)c1cccc(OC)c1`: 95.2%.
The same measure, in the same setting: the same measure for `COc1cccc(-c2nnc(NC(=O)c3ccc(S(=O)(=O)N4CCOCC4)cc3)o2)c1`: 100%; for `CCc1ccc(CNC(=O)CCC(=O)N2Cc3cccc(OC)c3Oc3ncccc32)cc1`: 96.7%; for `N#C/C(=C\c1c(N2CCCCCC2)nc2ccccn2c1=O)C(=O)NCc1ccco1`: 95.6%.
On the same count and under the same terms, the same measure for `C=CCn1c(=O)c(C(=O)NCCc2ccccc2)c(O)c2ccccc21`: 102%; for `CCOC(=O)COc1c(Cl)cc(/C=C2\N=C(C)OC2=O)cc1OC`: 98.9%.
In the case of `CCOc1ccccc1/C=C/C(=O)c1ccc(Cl)cc1`, the GFP response, % of DMSO was 102%.
As to `Cc1c([N+](=O)[O-])cnc(Sc2ccccc2)c1[N+](=O)[O-]`, the GFP response, % of DMSO was 97.6%.
`O=C(COC(=O)c1ccc(NS(=O)(=O)c2cccs2)cc1O)Nc1nc2ccccc2s1`: the GFP response, % of DMSO is 98.5%.
The same measure, in the same setting: the same measure for `COc1ccc(Sc2ncnc3onc(C)c23)cc1`: 99.1%; for `Cc1ccc(S(=O)(=O)N2C3C=CC(C3)C2C(=O)O)cc1` (stereo not given): 98.4%.
Same read-out and setting: the same measure for `Cc1ccc(C(C[N+](=O)[O-])Sc2ccc(N)cc2)cc1` (stereo not given): 89.6%; for `CCOc1ccc(N2C(=O)CC(SCCN)C2=O)cc1` (stereo not given): 92.3%.
On the same count and under the same terms, the same measure for `O=C(O)Cc1sc(Nc2ccccc2)nc1-c1cccs1`: 99.7%.
`COc1ccccc1-c1noc(CCC(=O)Nc2cccc(C(F)(F)F)c2)n1`: the GFP response, % of DMSO is 102%.
Still for that read-out and setting: the same measure for `Cn1cc(/C=C/c2cc[n+](C)cc2)c2cc(Cl)ccc21`: 111%.
In the case of `COc1cccc(-c2noc(-c3cccnc3)n2)c1`, the GFP response, % of DMSO is 97.3%.
On the same count and under the same terms, the same measure for `COc1ccc(-c2ccc(SCC(=O)N3c4ccccc4CC3C)nn2)cc1OC` (stereo not given): 99.3%; for `Cc1ccc2c(nc3s/c(=C\c4ccc(-c5ccccc5C(=O)O)o4)c(=O)n32)c1C`: 119%; for `COC(=O)C1=C(C)NC(C)=C(C(=O)OC)C1c1ccc(OC(=O)c2oc3ccccc3c2C)c(OC)c1`: 103%.
On the same count and under the same terms, next, `COc1ccc(N2CCN(C(=O)C3CCCN(S(=O)(=O)c4ccc(C)cc4)C3)CC2)cc1` (stereo not given): 97.3%; `O=C(Nc1nccs1)C(c1ccccc1)N1CCCCC1` (stereo not given): 101%; `C/C(=N\NC(=O)c1cccc(Br)c1)c1ccc(Br)cc1`: 98.8%.
The same measure, in the same setting: the same measure for `O=C(OCCCOC(=O)c1ccc(Br)o1)c1ccc(Br)o1`: 102%; for `CCOC(=O)Cc1csc(NC(=O)c2sc3nc4c(C)cc(C)cc4cc3c2N)n1`: 97.2%.
As for `Cc1nn2c(N3CCOCC3)c3c(nc2c1-c1ccccc1)CCCC3`, the GFP response, % of DMSO is 103%.
Consider `O=C(Nc1cc(Sc2ccccn2)cc([N+](=O)[O-])c1)c1ccc(Cl)cc1`, for which the GFP response, % of DMSO was 97.4%.
The same measure, in the same setting: the same measure for `O=S(=O)(c1cccc(C(F)(F)F)c1)c1ccc(O)cn1`: 94.7%; for `COc1cc(/C=N/Nc2nc(C)cc(=O)[nH]2)ccc1O`: 105%.
For the compound `O=C(N/N=C/c1ccccc1Cl)c1ccc(F)cc1`, the GFP response, % of DMSO was 102%.
For `Cc1cccc(C(=O)Nc2ccc(O)cc2)c1`, the GFP response, % of DMSO was 104%.
For `COc1ccc(NC2=C(Cl)C(=O)N(CCc3ccccc3)C2=O)cc1`, the GFP response, % of DMSO is 103%.
With `CN(C(=O)c1cccnc1)c1nc(-c2ccccc2)cs1`, the GFP response, % of DMSO is 96.1%.
The same measure, in the same setting: the same measure for `Cc1ccc(NC(=O)c2nc(S(=O)(=O)Cc3ccccc3C)ncc2Cl)cc1C`: 107%.
On the same count and under the same terms, next, `Cc1cccn2c(=O)c(/C=C(\C#N)C(=O)NCc3ccco3)c(N3CCC(C(N)=O)CC3)nc12`: 101%; `Cc1cc(C)c(C)c(S(=O)(=O)ON2C(=O)c3ccccc3C2=O)c1C`: 97.3%; `CS(=O)(=O)c1nc(-c2cccs2)cc(C(F)(F)F)n1`: 118%.
Still for that read-out and setting: the same measure for `COc1cc(NC(=O)c2cccs2)ccc1NC(=O)c1cc2ccccc2o1`: 99.9%.
Turning to `Cc1cc(NCCN2CCOCC2)n2ncc(-c3ccccc3)c2n1`, the GFP response, % of DMSO is 89.3%.
